Only some compounds are listed: those with a hit (about 2.2% of all), similar ones and a draw of the others.
m5-HT2A agonist: mouse Htr2a agonists via beta-arrestin recruitment, primary screen, cell-based, luminescence; activation, % at 7.6 µM; CHO-K1 mHTR2A beta-arrestin complementation; percent of 30 µM serotonin response; AID 624169, 2012; actives 0.66% (n = 360,000);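 active = activation above a run cutoff, the mean activation of all tested compounds plus 3 SD, cut at about 14% in these data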
MEX-5 binding: MEX-5 zinc finger RNA-binding disruptors – biochemical, C. elegans, fluorescence polarization, MLPCN library, primary screen. Zinc finger protein mex-5 (Caenorhabditis elegans), Q9XUB2. MEX-5/FITC-TCR2 RNA binding; stronger effect = lower value. activity score (negative = inhibition of binding), % at 10 µM. actives 0.38% (n = 300,000). AID 1832, 2009;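 active = inhibition past about -25% in most replicates, and total fluorescence under double the plate's negative control median, limit read from the data; inconclusive = replicates evenly split on the limit, or fluorescence at least double controls; inactive = too little inhibition in most replicates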
JMJD2C inh: inhibitors of GASC-1 histone demethylase, primary screen, biochemical, fluorescence, DELFIA europium | actives 0.069% (n = 330,000) | GST-JMJD2C(1-420) H3K9me3 demethylation | inhibition, % at 2.35 µM;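 active = more than half of a compound's replicate wells show inhibition beyond 50%, single wells judged on their own value; inconclusive = some, but no more than half, of replicates pass 50% inhibition; inactive = no replicate passes 50% inhibition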;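 also: signal counts dimethyl H3K9 product captured on neutravidin plate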
Target sequence (Q9H3R0 1-420 limits assumed): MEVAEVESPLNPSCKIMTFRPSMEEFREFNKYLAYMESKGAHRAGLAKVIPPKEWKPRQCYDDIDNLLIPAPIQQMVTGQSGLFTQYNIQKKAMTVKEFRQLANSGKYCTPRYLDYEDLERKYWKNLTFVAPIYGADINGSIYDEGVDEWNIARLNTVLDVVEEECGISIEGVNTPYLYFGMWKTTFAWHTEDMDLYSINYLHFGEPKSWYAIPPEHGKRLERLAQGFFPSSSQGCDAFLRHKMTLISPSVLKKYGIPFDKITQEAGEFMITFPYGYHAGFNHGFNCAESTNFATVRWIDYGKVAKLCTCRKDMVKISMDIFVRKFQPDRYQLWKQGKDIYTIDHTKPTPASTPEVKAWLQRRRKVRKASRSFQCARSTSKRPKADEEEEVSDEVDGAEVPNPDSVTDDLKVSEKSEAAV
VLA-4 inh: inhibition in human VLA-4 binding assay, primary screen, VLA-4 allosteric modulator project, MLPCN library, flow cytometry, VLA-4 expressing cells; Integrin alpha-4 (Homo sapiens), P13612; ligand binding flow cytometry; inhibition, % (about 7 µM as worked out from the volumes in the protocol); actives 0.2% (n = 330,000); AID 2557, 2010; in the data active = inhibition above about 50%
Granule exo inh: LAMP-1 surface exposure blockers, TALL-104 cells – cell-based, flow cytometry, MLPCN library, primary screen; AID 651702, 2012; TALL-104 LAMP-1 surface exposure; cells stimulated with thapsigargin and PMA; actives 0.66% (n = 360,000); inhibition, % at 10 µM;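 active = inhibition above about 55%, limit read from the data; inconclusive = no clear call, values can overlap the other calls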
V-ATPase pHluor: regulators of yeast V-ATPase proton pumping, primary screen, pHLuorin cytosolic pH fluorescence; response, % at 10 µM; S. cerevisiae; AID 504577, 2011; actives 0.37% (n = 350,000); in the data active = response mostly above about 7.3%, no sharp cut-off; inactive = mostly below about 5.4%; also: actives read high
Numbers stand for hits; i = inactive; ? = inconclusive; nt = no result shown.

SMILES | m5-HT2A agonist | MEX-5 binding | JMJD2C inh | VLA-4 inh | Granule exo inh | V-ATPase pHluor
CC(C)(C)c1ccc(OCc2cnc(Cl)s2)cc1 | i | i | i | i | i | i
Cc1cc(Cl)ccc1Oc1ccc(C(N)=O)cc1[N+](=O)[O-] | i | i | i | i | i | i
CC(=O)N1CCOc2ccc(S(=O)(=O)N(C)c3cccc(C)c3)cc21 | i | i | i | i | i | i
CC(C)/C=C1\CC/C(=C\c2ccc(N(C)C)cc2)C1=O | i | ? | i | i | 56 | i
Cc1ccc2nc(-c3ccccc3)cn2c1 | i | i | i | i | i | nt
O=[N+]([O-])c1ccc(S(=O)(=O)c2cccc(C(F)(F)F)c2)nc1 | i | i | i | i | 60 | i
O=[N+]([O-])c1ccc(/C=[N+](\[O-])[C@@H]2CCCC[C@@H]2/[N+]([O-])=C/c2ccc([N+](=O)[O-])o2)o1 | i | i | 89 | i | i | i
Cc1nc(-c2ccc(O)c(O)c2)cs1 | i | -51.2 | i | i | i | i
CN(C)C1=NC(=O)/C(=C/c2ccc(-c3ccc(S(N)(=O)=O)cc3)o2)S1 | nt | -28.6 | i | i | nt | nt
Cc1cc(O)cc2c1C(=O)/C(=C/c1ccco1)O2 | i | -42.2 | i | i | i | i
CN(C)CCCNS(=O)(=O)c1ccc(NC2CCCCCC2)c([N+](=O)[O-])c1 | i | i | i | i | 60.1 | i
CN(Cc1ccccc1)C(=O)c1ccc(NC(=O)Cc2ccc(NC(=O)C3CCCN(S(=O)(=O)c4cccc([N+](=O)[O-])c4)C3)cc2)cc1 (centres undefined) | i | nt | nt | nt | i | i
COc1nc(N)nc(NC(=O)c2cccs2)c1N=O | i | i | i | i | 105.0 | i
CCc1noc(C)c1C(=O)OCC(=O)c1ccc(NC(C)=O)cc1F | i | nt | i | i | i | 16.6
C[C@@H]1O[C@@H](OC[C@H]2O[C@@H](Oc3cc(O)c4c(=O)cc(-c5ccc(O)c(O)c5)oc4c3)[C@H](O)[C@@H](O)[C@@H]2O)[C@H](O)[C@H](O)[C@H]1O | i | nt | 99.6 | i | i | i
O=[N+]([O-])c1cccc(OCCCN2CCC(Cc3ccccc3)CC2)c1 | i | i | i | i | 86 | i
CCCNC(=O)c1ccc(Cn2cc(-c3ccc(OC)cc3)nc2C(C)N)cc1 (centres undefined) | i | i | i | i | i | i
CCOC(=O)CNC(=O)c1cc(OC)cc(OC)c1 | i | i | i | i | i | i
N#Cc1cc(-c2ccccc2)nnc1Sc1ccccc1 | i | i | 102 | i | i | i
CCSc1ccccc1C(=O)N1CCC2(CC1)CC(=O)c1ccccc1O2 | i | i | i | i | i | i
C(=C\c1ccccc1)/CN1CCN(C(CCc2ccccc2)c2nnnn2-c2ccc3c(c2)OCCO3)CC1 (centres undefined) | i | nt | nt | nt | i | nt
COc1ccc(C(O)c2nc(-c3ccc(N(C)C)cc3)cs2)cc1 (centres undefined) | i | nt | nt | nt | i | nt
Cc1ccccc1S(=O)(=O)N1[C@@H](c2ccc(Br)cc2)C(C(=O)O)=CC[C@H]1c1ccc(Cl)cc1 | 22.4 | nt | nt | i | i | i
Cc1sc2c3ccsc3ccc2[n+]1C | i | i | nt | i | 56 | i
COc1ccccc1C1c2ccc3ccccc3c2Oc2ncn(CCN(C)C)c(=N)c21 (centres undefined) | i | i | i | i | i | i
SMILES | m5-HT2A agonist | MEX-5 binding | JMJD2C inh | VLA-4 inh | Granule exo inh | V-ATPase pHluor
CCOC(=O)C1(C)NC(c2cccs2)C2C(=O)N(c3ccc(OC)cc3)C(=O)C21 (centres undefined) | i | i | 55 | i | i | nt
O=C(N/N=C/c1cccnc1)c1cc(O)c(O)c(O)c1 | i | -31.0 | i | i | i | i
CC1(C)CCCN(C(=O)c2coc(=O)c(Br)c2)C1 | i | -27.6 | i | nt | i | i
O=C(NCCS(=O)(=O)NCC1CCCO1)c1ccccc1 (centres undefined) | i | i | i | i | i | i
COc1ccc(NC(=O)COC(=O)CCC2CCCC2)c(OC)c1 | i | nt | i | i | i | i
COC(=O)[C@@]12C[C@@H](CC(=O)NCc3cccc4ccccc34)C(=O)N(CCc3ccc(OC)c(OC)c3)C1=CCC(C)(C)C2 | i | nt | nt | nt | i | nt
Cn1cccc1/C=C1\SC(=Nc2ccccc2)NC1=O | i | i | i | i | 55.7 | i
Cc1sc2ccc3sccc3c2[n+]1C | i | i | i | i | 83 | i
CNc1sc(C(=O)c2cccs2)c(N)c1-c1nc2ccccc2s1 | i | i | i | i | 65.0 | i
Cc1ccc2nc3sc(C(=O)N4CCCc5ccccc54)c(N)c3cc2c1 | i | -34.8 | i | i | i | i
CCCCN1/C(=C/c2ccc3ccccc3[n+]2CC)Sc2ccccc21 | i | ? | i | nt | 74 | i
COc1ccccc1N1CCN(C2CC(=O)N(c3cccc(Cl)c3)C2=O)CC1 (centres undefined) | i | i | i | i | i | i
Cc1ccccc1C1=N/C(=C/c2cccs2)C(=O)O1 | i | -27.5 | i | i | i | i
N#Cc1c2ccc([N+](=O)[O-])cc2[n+]([O-])n1-c1ccccc1 | i | nt | i | i | i | 27.9
COc1ccc(-c2cc(C(=O)Nc3cc(OC)c(OC)c(OC)c3)[nH]n2)c(C)c1 | i | nt | nt | nt | i | nt
O=C(NCc1ccco1)c1ccc2c(c1)N(Cc1ccc(Cl)cc1)CCS2 | i | i | i | i | i | 14
CC(C)CN(C(=O)COc1ccc(C(C)(C)C)cc1)C1CCS(=O)(=O)C1 (centres undefined) | i | i | i | i | i | i
CCNc1ccc(S(=O)(=O)NCCN(C)C)cc1[N+](=O)[O-] | i | i | i | i | i | i
Nc1c(C(=O)N/N=C/c2cccnc2)oc2nc(-c3ccccc3)cc(-c3ccco3)c12 | i | -37 | i | i | i | i
C=CCOC(=O)C1=C(C)NC(=S)NC1/C=C/c1ccccc1 (centres undefined) | i | i | i | i | 66 | i
Cc1cc(/C=C2\NC(=S)N(C)C2=O)ccc1N1CCCC1 | i | i | i | i | i | i
O=c1cc(-c2ccccc2)nc2nc(CCc3ccccc3)[nH]n12 | i | i | i | i | i | 16
NS(=O)(=O)c1cccc(NC(=O)c2ccc(S(=O)(=O)N3CCCCCC3)cc2)c1 | i | nt | i | i | i | i
C=CCn1ccc(=NC=C(C#N)C#N)c2ccccc21 | i | -75 | i | i | i | i
CCCCCN(C(=O)CCC(=O)OCc1cccc(C(F)(F)F)c1)c1c(N)n(CCCC)c(=O)[nH]c1=O | i | i | i | i | i | i
OCCC1CN(Cc2cnn(-c3ccc(F)cc3)c2)CCN1Cc1ccsc1 (centres undefined) | i | i | i | i | i | i
O=[N+]([O-])c1ccc(CN2CCC(Cc3ccccc3)CC2)cc1 | i | i | i | i | i | i

Screens deposited in PubChem BioAssay by several laboratories.
